Most compounds without a hit are left out; they make up all but 3.4% or so of the library.
SIRT5 inh – SIRT5 desuccinylase inhibitors, primary screen, biochemical, fluorescence imaging, single point, set 5; NAD-dependent protein deacylase sirtuin-5, mitochondrial (Homo sapiens), Q9NXA8; Purified SirT5, succinyl-peptide AMC, trypsin-coupled fluorescence; inhibition, % at 15 µM; 330,000 tested, 1.1% active; in the data active = inhibition above about 15%
Target sequence (Q9NXA8 whole entry, looked up): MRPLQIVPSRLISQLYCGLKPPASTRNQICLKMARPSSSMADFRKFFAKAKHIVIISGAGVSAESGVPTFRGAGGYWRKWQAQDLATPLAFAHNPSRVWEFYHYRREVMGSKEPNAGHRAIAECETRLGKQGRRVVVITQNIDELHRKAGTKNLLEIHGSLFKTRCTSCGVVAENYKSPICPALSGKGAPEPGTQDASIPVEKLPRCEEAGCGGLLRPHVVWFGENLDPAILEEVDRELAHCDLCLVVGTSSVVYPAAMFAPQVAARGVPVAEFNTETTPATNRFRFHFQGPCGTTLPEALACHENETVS
LGR2 antag – inhibitors of bursicon-induced LGR2 CRE-luciferase signal, primary screen, cell-based, HEK293, CRE-luciferase reporter, bursicon stimulation; Drosophila bursicon receptor LGR2 (rickets); bursicon-stimulated, 4 h; inhibition, % at 9.99 µM; 380,000 tested, 0.35% active; AID 720647, 2013;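 active = drop in luminescence signal, shown as inhibition above about 50% in the replicate tests, limit read from the data, passing the limit was not always enough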;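 also: agonist challenge used bursicon conditioned medium at about half maximal strength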
EWS-Fli block – EWS/Fli-driven NR0B1 reporter inhibitors, primary screen, A673 cells, NR0B1 luciferase, luminescence, MLPCN library. viability-normalised. inhibition, % at 12.6 µM. 350,000 tested, 0.67% active;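 active = mean inhibition of at least 50% after viability correction, with every replicate also passing that limit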;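 also: firefly luciferase signal divided by Alamar Blue viability fluorescence both relative to DMSO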
PGC1a acetyl inh – inhibitors of PGC1a acetylation signal, primary screen, cell-based, U2OS, AlphaScreen, inhibitor mode; 350,000 tested, 0.17% active; inhibition, % at 15.6 µM; AlphaScreen anti-acetyl-lysine; with virally co-expressed GCN5 acetyltransferase;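 active = every replicate shows inhibition of at least 40%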;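 also: 0% = neutral control wells and 100% = positive control wells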
PAX8 reporter – inhibitors of PAX8-driven TPO luciferase reporter, primary screen, RMG-I cells, single concentration | 360,000 tested, 1.2% active | inhibition, % at 12.6 µM | SteadyGlo, 24 h;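 active = mean replicate inhibition at least 60% with every replicate also reaching 60%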;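 also: luciferase light reporting Pax8 driven TPO promoter activity; plate controls were median of neutral control wells for no effect and mitoxantrone controls for full effect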
rRNA inh HTS – reduced GFP signal of wild-type E. coli, primary screen, bacterial rRNA inhibitor project, GFP/RFP fluorescence, OD600, single point; E. coli WT GFP vs humanized-ribosome RFP mutants, 24 h; stronger effect = lower value; DMSO median 0, no signal -100; GFP signal change (wild-type ribosome), % (test concentration not listed); 350,000 tested, 1.6% active;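 active = significant combined selectivity score with lowered wild-type GFP, culture density cut under 30%, mutant RFP and density less affected; inactive = any of these conditions unmet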
Numbers without * were called inactive; u = inconclusive; x = not tested or not shown.

SMILES	SIRT5 inh	LGR2 antag	EWS-Fli block	PGC1a acetyl inh	PAX8 reporter	rRNA inh HTS
C/C=C/c1cnc2c(c1)C(=O)N([C@H](C)CO)C[C@H](C)[C@H](CN(C)C(=O)C1CC1)O2	x	14.1	-11.3	-6.7	x	2.1
CCN(c1ccccc1)S(=O)(=O)c1ccc(OC)c(NC(=O)CNCCc2ccccc2)c1	-1.4	8.7	15.7	-11.3	16.2	-19.4
C[C@H](CO)N1C[C@H](C)[C@@H](CN(C)S(=O)(=O)c2ccccc2)Oc2cc(-c3cccc(F)c3)ccc2S1(=O)=O	6.7	15.5	13.8	-18.5	x	-1.5
CCCN(C)C[C@H]1Oc2cc(C#CCC3CCCC3)ccc2S(=O)(=O)N([C@H](C)CO)C[C@@H]1C	19.3*	x	-11.7	-14.1	5.5	x
COc1ccc(-c2nc(N=Nc3ccc(O)cc3)n[nH]2)cc1	6.8	-8.0	-20.2	2.4	-78.3	-27.0*
COc1ccc(-n2c(C)cc(C(=O)COC(=O)Cc3n[nH]c(=O)c4ccccc34)c2C)cc1	-3.0	-2.0	1.2	x	-4.4	-20.5
COc1cccc(NC(=O)C2CCC(CNS(=O)(=O)c3cccs3)CC2)c1 (stereo not given)	x	38.3	9.6	-0.2	-6.0	-21.1*
COc1ccc(-c2ccc3n(c2=O)C[C@H]2[C@H](CO)[C@@H](C(=O)N(C)C)[C@@H]3N2C(=O)c2cnccn2)cc1	x	5.1	-0.3	x	-2.7	0.3
N#CC1=C(N)Oc2cc(N)ccc2C1c1cc(Br)cs1 (stereo not given)	-8.1	x	58.4*	-45.2	28.2	6.5
C[C@H](CO)N1C[C@H](C)[C@H](CN(C)S(C)(=O)=O)Oc2ccc(NS(=O)(=O)c3cn(C)cn3)cc2C1=O	-0.7	-15.1	-4.9	-6.9	x	2.7
C[C@@H]1CCCCO[C@@H](CN(C)S(=O)(=O)c2ccc(Cl)cc2)[C@H](C)CN([C@@H](C)CO)C(=O)c2cc(NS(=O)(=O)c3ccc(Cl)cc3)ccc2O1	x	5.7	1.8	-11.4	77.7*	-5.7
CCOc1cc(N2CCOCC2)c(OCC)cc1NC(C)C(=O)N1CCN(CC)CC1 (stereo not given)	15.5*	20.4	-13.0	-3.6	7.0	10.0
C[C@@H]1CCCCO[C@H](CN(C)S(=O)(=O)c2ccc(Cl)cc2)[C@@H](C)CN([C@@H](C)CO)C(=O)c2cc(NC(=O)CCC(F)(F)F)ccc2O1	1.2	23.1	0.4	13.4	93.1*	-7.5
C=CCN=C1NN=C(c2cc(C)n(CC=C)c2C)CS1	-2.9	11.6	79.5*	x	15.1	19.6
C[C@@H]1CCCCO[C@@H](CN(C)C(=O)c2ccccc2)[C@@H](C)CN([C@@H](C)CO)C(=O)c2cc(NC(=O)Nc3ccc(C(F)(F)F)cc3)ccc2O1	5.9	-8.6	-5.1	12.6	85.6*	-1.5
O=C(Cc1cccc(NC(=O)C2CCCN(C(=O)CCc3ccccc3)C2)c1)Nc1cccc(C(=O)N2CCCCC2)c1 (stereo not given)	x	13.0	4.7	-8.9	28.6	-18.0*
CNC[C@H]1OCCCC[C@H](C)Oc2ccc(NS(=O)(=O)c3ccc(Cl)cc3)cc2C(=O)N([C@H](C)CO)C[C@@H]1C	x	1.2	-4.1	x	8.2	3.5
CC(=O)Nc1ccc(Nc2nc(-c3c(C)nc4ccccn34)cs2)cc1	-0.9	3.8	56.7*	5.8	39.2	-12.2
CCC1CN(C(=O)NCc2ccccc2)c2ccccc2O1 (stereo not given)	-2.1	-8.5	9.8	2.7	13.4	-21.5*
O=C(NCCc1ccc(F)cc1)c1cccc(NC(=O)c2ccccc2)c1	0.9	-12.9	-45.2	x	-19.6	-22.1*
COc1ccc2c3c(n(C)c2c1)[C@@H](CO)N(C(=O)C1CCC1)CC31CCN(Cc2cccc(F)c2)CC1	1.2	0.5	32.9	x	35.2	1.3
CCOc1ccc(N/C=C/C(=O)c2ccc(OC)c(OC)c2)cc1	3.9	-9.5	-53.2	-0.5	-117.1	13.8
CNC[C@H]1Oc2ncc(/C=C/c3ccccc3)cc2C(=O)N([C@@H](C)CO)C[C@H]1C	x	14.2	3.6	15.1	-52.9	-3.3
Cc1cc(C)n(-c2nnc(C)n2/N=C/c2ccc(O)cc2)n1	17.8*	-6.4	-0.6	1.8	-11.2	13.4
O=S(=O)(c1ccccc1)N1CC2(C1)[C@@H](c1ccccc1)[C@H](CO)N2CC1CC1	0.8	9.8	x	x	x	-4.2
SMILES	SIRT5 inh	LGR2 antag	EWS-Fli block	PGC1a acetyl inh	PAX8 reporter	rRNA inh HTS
C[C@@H]1CN([C@@H](C)CO)C(=O)c2c(c3ccccc3n2C)-c2ccccc2CO[C@@H]1CN(C)C(=O)c1cc(Cl)cc(Cl)c1	1.6	10.4	6.8	-95.6	34.0	1.2
COc1cc(NC(=O)c2nccnc2N)cc(C(=O)Nc2cccc(C(F)(F)F)c2)c1	-1.9	-3.7	23.1	x	76.3*	-1.8
COc1ccc(NC(=O)Nc2ccc3c(c2)CC(=O)N([C@@H](C)CO)C[C@@H](C)[C@H](CN(C)Cc2ccc(Oc4ccccc4)cc2)O3)cc1	-2.6	22.1	10.2	-5.5	70.3*	0.7
CCC(=O)Nc1ccc2c(c1)C(=O)N(C)[C@H]1CC[C@H](CC(=O)NCc3ccccc3)O[C@H]1CO2	-3.6	3.7	-8.1	3.5	8.8	-1.7
CC(NNC(=S)N1CCCCCC1)c1ccc2ccccc2n1 (stereo not given)	-2.5	0.9	3.3	x	81.3*	0.5
Cc1cc(C(=O)COC(=O)Cc2n[nH]c(=O)c3ccccc23)c(C)n1-c1ccc2c(c1)OCO2	1.1	10.1	3.0	x	13.3	-25.2*
Cc1ccc(NC(=O)C2CC(=O)N/C(=N/N=C/c3ccco3)S2)cc1 (stereo not given)	x	8.1	x	x	-8.6	x
C[C@H](CO)N1C[C@H](C)[C@@H](CN(C)Cc2ccc(Cl)c(Cl)c2)OCCCC[C@H](C)Oc2ccc(NS(=O)(=O)c3ccc(F)cc3)cc2C1=O	0.8	23.3	9.6	10.1	104.9*	-3.5
CCCCNc1c([N+](=O)[O-])ncn1C	1.5	7.5	-7.2	14.1	-7.2	8.9
Cc1cc(C)cc(OCC(=O)N(C)CC(=O)Nc2ccc(N3CCOCC3)cc2)c1	-0.3	18.8	4.5	-11.4	75.1*	6.2
O=C(Cn1ncc2c1-c1ccccc1OC2)N1CCN(Cc2ccccc2)CC1	-8.8	-1.4	12.9	x	11.9	1.2
Cc1ccccc1CSCC(=O)Nc1ccccc1Br	9.2	-36.7	-7.0	x	18.2	-22.6*
Cc1noc(C)c1S(=O)(=O)Nc1ccc2c(c1)C(=O)N([C@@H](C)CO)C[C@@H](C)[C@@H](CN(C)CC1CCCCC1)O2	-4.2	-6.8	1.2	-2.9	x	1.8
NC(=O)[C@H]1[C@@H]2C(=O)O[C@@H](c3ccccc3)[C@@H](c3ccccc3)N2[C@@H](c2ccccc2OCCO)[C@]12C(=O)Nc1ccccc12	8.5	x	38.2	-38.9	u	x
C/C(=N\NC(=O)c1c(Cl)c(C)nn1C)c1ccc(NC(=O)C2CCC2)cc1	2.9	-7.8	47.8	-10.4	5.2	-0.9
NC(=O)c1ncc(C(F)(F)F)cc1Cl	-5.2	x	2.3	x	-8.9	11.2

Bioassay records: PubChem, Broad Institute
